Measured values as given in publication PMC7862700, “An all-to-all approach to the identification of sequence-specific readers for epigenetic DNA modifications on cytosine”.

What was measured:
Assay in all cases: DAPPL (digital affinity profiling via proximity ligation, sequencing); 10 mM Tris-HCl pH 7.5, 50 mM NaCl, 1 mM DTT, 4% glycerol, room temperature, 30 min; GST-TFs on glutathione beads, 16-mer random dsDNA library, 0.1% formaldehyde crosslink after washing; high values mean tight binding
Settings in all cases: protein: recombinant; tags: N-terminal GST; dsDNA, one strand shown
[1] = target: T1, ERF (Homo sapiens, UniProt P50548 1-548)
T1 sequence: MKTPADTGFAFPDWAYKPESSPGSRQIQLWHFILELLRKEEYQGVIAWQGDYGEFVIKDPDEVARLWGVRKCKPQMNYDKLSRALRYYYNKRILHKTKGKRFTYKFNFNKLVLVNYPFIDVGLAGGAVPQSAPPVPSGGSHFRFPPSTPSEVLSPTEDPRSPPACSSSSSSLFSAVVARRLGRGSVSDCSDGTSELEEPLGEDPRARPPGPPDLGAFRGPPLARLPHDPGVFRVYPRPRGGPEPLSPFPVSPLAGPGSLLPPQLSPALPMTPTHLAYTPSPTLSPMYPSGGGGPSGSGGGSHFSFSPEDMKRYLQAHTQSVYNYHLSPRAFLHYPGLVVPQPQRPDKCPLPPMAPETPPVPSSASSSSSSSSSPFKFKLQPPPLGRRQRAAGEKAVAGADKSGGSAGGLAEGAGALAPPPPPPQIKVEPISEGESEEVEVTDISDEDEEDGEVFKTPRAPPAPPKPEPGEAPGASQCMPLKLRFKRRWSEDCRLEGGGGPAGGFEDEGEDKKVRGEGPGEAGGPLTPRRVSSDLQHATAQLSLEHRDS
Method in brief: (§1)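 GST fusions of human transcription factors were expressed in yeast and captured with glutathione beads. Once given DNA barcodes and pooled alongside a tag-only sample, they were incubated for 30 min at room temperature with 200 nmole of a random double-stranded 16-mer DNA library in Tris/NaCl/DTT/glycerol buffer, then washed, crosslinked (0.1% formaldehyde), proximity-ligated, PCR-amplified and sequenced on an Illumina NextSeq500. The binding signal of each hexamer is its read frequency for a factor divided by its frequency for the tag-only sample.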

[2] = target: T2, ETV3L (Homo sapiens, UniProt Q6ZN32 1-361)
T2 sequence: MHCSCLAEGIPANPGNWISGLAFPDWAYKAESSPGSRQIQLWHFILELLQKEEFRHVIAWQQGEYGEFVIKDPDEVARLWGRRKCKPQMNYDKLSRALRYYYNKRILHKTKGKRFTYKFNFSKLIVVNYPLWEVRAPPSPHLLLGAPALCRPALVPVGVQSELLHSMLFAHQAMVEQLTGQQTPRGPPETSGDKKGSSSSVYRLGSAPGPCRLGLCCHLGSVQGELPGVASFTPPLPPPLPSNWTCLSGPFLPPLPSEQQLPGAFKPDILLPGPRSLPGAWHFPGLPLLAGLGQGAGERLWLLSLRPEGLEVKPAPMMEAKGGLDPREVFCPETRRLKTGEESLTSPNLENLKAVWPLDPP
Method in brief: as §1

[3] = target: T3, ETS2 (Homo sapiens, UniProt P15036 1-469)
T3 sequence: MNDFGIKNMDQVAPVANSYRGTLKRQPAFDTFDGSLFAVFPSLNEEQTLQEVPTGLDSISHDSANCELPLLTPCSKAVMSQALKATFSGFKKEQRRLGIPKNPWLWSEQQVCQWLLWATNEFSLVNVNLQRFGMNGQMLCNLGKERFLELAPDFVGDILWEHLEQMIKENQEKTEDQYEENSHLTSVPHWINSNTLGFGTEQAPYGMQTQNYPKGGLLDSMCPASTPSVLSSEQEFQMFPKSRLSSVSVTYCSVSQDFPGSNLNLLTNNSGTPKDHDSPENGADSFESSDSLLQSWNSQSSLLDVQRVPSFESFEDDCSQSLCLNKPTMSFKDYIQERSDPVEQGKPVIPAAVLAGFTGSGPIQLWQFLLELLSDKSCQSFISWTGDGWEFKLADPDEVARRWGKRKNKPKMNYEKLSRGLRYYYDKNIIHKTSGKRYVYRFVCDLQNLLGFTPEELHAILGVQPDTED
Method in brief: as §1

[4] = target: T4, SPDEF (Homo sapiens, UniProt O95238 1-335)
T4 sequence: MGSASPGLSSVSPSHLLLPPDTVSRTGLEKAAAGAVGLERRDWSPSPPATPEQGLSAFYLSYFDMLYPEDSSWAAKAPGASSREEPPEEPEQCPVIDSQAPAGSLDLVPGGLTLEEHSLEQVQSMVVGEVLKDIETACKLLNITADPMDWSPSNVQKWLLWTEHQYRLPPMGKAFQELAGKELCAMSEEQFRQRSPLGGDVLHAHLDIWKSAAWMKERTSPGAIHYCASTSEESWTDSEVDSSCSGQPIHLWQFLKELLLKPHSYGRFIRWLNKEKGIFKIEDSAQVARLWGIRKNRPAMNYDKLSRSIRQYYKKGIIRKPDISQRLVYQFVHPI
Method in brief: as §1

[5] = target: T5, ETV7 (Homo sapiens, UniProt Q9Y603 1-341)
T5 sequence: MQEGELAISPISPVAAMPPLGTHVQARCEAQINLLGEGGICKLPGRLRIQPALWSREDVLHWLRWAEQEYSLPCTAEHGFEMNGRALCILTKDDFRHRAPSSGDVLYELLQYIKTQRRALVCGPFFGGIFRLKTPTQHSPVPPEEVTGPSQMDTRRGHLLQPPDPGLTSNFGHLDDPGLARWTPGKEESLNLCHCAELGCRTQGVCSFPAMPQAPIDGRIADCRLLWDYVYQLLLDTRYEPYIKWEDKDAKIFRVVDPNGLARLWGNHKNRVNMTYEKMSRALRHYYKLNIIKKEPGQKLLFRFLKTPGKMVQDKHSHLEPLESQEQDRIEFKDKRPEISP
Method in brief: as §1

[6] = target: T6, ELF5 (Homo sapiens, UniProt Q9UKW6-2 1-255)
T6 sequence: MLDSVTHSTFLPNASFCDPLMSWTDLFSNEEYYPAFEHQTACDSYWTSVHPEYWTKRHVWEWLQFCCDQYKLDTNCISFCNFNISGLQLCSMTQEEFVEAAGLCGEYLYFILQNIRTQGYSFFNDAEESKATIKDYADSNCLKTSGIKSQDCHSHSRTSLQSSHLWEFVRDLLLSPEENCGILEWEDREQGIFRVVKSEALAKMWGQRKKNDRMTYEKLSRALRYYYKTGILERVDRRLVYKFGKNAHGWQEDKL
Method in brief: as §1

[7] = target: T7, ETV3 (Homo sapiens, UniProt P41162-2 1-143)
T7 sequence: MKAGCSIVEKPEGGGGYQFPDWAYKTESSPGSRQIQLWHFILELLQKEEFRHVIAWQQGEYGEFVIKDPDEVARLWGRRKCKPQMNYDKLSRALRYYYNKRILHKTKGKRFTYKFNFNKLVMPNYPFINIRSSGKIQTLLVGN
Method in brief: as §1

[8] = target: ETV6 (Homo sapiens, UniProt P41212 1-452)
ETV6, sequence (P41212 whole entry): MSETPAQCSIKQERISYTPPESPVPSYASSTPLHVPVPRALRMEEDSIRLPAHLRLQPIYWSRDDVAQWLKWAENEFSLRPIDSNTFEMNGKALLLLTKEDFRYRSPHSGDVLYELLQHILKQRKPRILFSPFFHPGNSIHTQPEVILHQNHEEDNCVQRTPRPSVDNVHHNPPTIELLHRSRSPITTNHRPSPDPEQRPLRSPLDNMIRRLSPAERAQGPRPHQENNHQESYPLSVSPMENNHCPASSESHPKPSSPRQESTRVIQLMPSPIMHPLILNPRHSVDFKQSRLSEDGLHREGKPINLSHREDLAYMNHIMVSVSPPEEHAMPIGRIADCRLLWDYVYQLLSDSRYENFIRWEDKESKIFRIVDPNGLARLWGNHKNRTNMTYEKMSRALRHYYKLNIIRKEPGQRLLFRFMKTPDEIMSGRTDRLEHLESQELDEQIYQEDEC
Method in brief: as §1

| Sequence | binding signal [1] | binding signal [2] | binding signal [3] | binding signal [4] | binding signal [5] | binding signal [6] | binding signal [7] | binding signal [8] |
| --- | --- | --- | --- | --- | --- | --- | --- | --- |
| CTTCCT | 2.9 fold enrichment (6-mer frequency, TF over GST control) | 3.08 fold enrichment (6-mer frequency, TF over GST control) | 3.37 fold enrichment (6-mer frequency, TF over GST control) | 2.74 fold enrichment (6-mer frequency, TF over GST control) | 2.76 fold enrichment (6-mer frequency, TF over GST control) | 5.89 fold enrichment (6-mer frequency, TF over GST control) | 3.61 fold enrichment (6-mer frequency, TF over GST control) | 3.81 fold enrichment (6-mer frequency, TF over GST control) |
| CCGGAT | 2.87 fold enrichment (6-mer frequency, TF over GST control) | 3.03 fold enrichment (6-mer frequency, TF over GST control) | 3.38 fold enrichment (6-mer frequency, TF over GST control) | 6.71 fold enrichment (6-mer frequency, TF over GST control) | 2.7 fold enrichment (6-mer frequency, TF over GST control) | 3.7 fold enrichment (6-mer frequency, TF over GST control) | 3.64 fold enrichment (6-mer frequency, TF over GST control) | 3.06 fold enrichment (6-mer frequency, TF over GST control) |
| AACCCG | 1.42 fold enrichment (6-mer frequency, TF over GST control) | 1.34 fold enrichment (6-mer frequency, TF over GST control) | 1.45 fold enrichment (6-mer frequency, TF over GST control) | 1.63 fold enrichment (6-mer frequency, TF over GST control) | 1.47 fold enrichment (6-mer frequency, TF over GST control) | 1.52 fold enrichment (6-mer frequency, TF over GST control) | 1.57 fold enrichment (6-mer frequency, TF over GST control) | 1.5 fold enrichment (6-mer frequency, TF over GST control) |
| TGGGAT | 1.05 fold enrichment (6-mer frequency, TF over GST control) | 1.15 fold enrichment (6-mer frequency, TF over GST control) | 1.17 fold enrichment (6-mer frequency, TF over GST control) | 1.17 fold enrichment (6-mer frequency, TF over GST control) | 1.15 fold enrichment (6-mer frequency, TF over GST control) | 1.2 fold enrichment (6-mer frequency, TF over GST control) | 1.18 fold enrichment (6-mer frequency, TF over GST control) | 1.23 fold enrichment (6-mer frequency, TF over GST control) |
| TTGAAA | 1.13 fold enrichment (6-mer frequency, TF over GST control) | 1.23 fold enrichment (6-mer frequency, TF over GST control) | 1.24 fold enrichment (6-mer frequency, TF over GST control) | 1.07 fold enrichment (6-mer frequency, TF over GST control) | 1.19 fold enrichment (6-mer frequency, TF over GST control) | 1.03 fold enrichment (6-mer frequency, TF over GST control) | 1.17 fold enrichment (6-mer frequency, TF over GST control) | 1.09 fold enrichment (6-mer frequency, TF over GST control) |
| ATTATG | 1.11 fold enrichment (6-mer frequency, TF over GST control) | 1.27 fold enrichment (6-mer frequency, TF over GST control) | 1.14 fold enrichment (6-mer frequency, TF over GST control) | 1.19 fold enrichment (6-mer frequency, TF over GST control) | 1.32 fold enrichment (6-mer frequency, TF over GST control) | 1.14 fold enrichment (6-mer frequency, TF over GST control) | 1.2 fold enrichment (6-mer frequency, TF over GST control) | 1.33 fold enrichment (6-mer frequency, TF over GST control) |
| TCATTC | 1.15 fold enrichment (6-mer frequency, TF over GST control) | 1.28 fold enrichment (6-mer frequency, TF over GST control) | 1.13 fold enrichment (6-mer frequency, TF over GST control) | 1.09 fold enrichment (6-mer frequency, TF over GST control) | 1.15 fold enrichment (6-mer frequency, TF over GST control) | 1.12 fold enrichment (6-mer frequency, TF over GST control) | 1.21 fold enrichment (6-mer frequency, TF over GST control) | 1.24 fold enrichment (6-mer frequency, TF over GST control) |
| TCACGT | 1.28 fold enrichment (6-mer frequency, TF over GST control) | 1.22 fold enrichment (6-mer frequency, TF over GST control) | 1.2 fold enrichment (6-mer frequency, TF over GST control) | 1.15 fold enrichment (6-mer frequency, TF over GST control) | 1.22 fold enrichment (6-mer frequency, TF over GST control) | 1.19 fold enrichment (6-mer frequency, TF over GST control) | 1.19 fold enrichment (6-mer frequency, TF over GST control) | 1.24 fold enrichment (6-mer frequency, TF over GST control) |
